Measurements from PubChem BioAssay (NCATS).
Records with an inconclusive call do not appear. Active and inactive are the calls of the source. Calls follow the shape of the dose curve; as a rule, active = well fitted inhibition curve with a large enough effect; inconclusive = small, poorly fitted or top-dose-only effect, or effect the other way; inactive = flat fitted curve, though single readings scatter.

What follows are molecules tested against ATP-dependent 6-phosphofructokinase (Trypanosoma brucei brucei) (UniProt O15648) (assay: qHTS Assay to Find Inhibitors of T. brucei phosphofructokinase: hit validation (AID 492961;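 also: luminescence reports ADP formed as PFK phosphorylates fructose-6-phosphate with ATP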)). Conditions: T. brucei PFK, ADP-Glo luminescence; series mostly up to 51.4 µM; activity change, negative = inhibition: at the top concentration.
Chain of ATP-dependent 6-phosphofructokinase (Trypanosoma brucei brucei) (O15648 whole entry, looked up): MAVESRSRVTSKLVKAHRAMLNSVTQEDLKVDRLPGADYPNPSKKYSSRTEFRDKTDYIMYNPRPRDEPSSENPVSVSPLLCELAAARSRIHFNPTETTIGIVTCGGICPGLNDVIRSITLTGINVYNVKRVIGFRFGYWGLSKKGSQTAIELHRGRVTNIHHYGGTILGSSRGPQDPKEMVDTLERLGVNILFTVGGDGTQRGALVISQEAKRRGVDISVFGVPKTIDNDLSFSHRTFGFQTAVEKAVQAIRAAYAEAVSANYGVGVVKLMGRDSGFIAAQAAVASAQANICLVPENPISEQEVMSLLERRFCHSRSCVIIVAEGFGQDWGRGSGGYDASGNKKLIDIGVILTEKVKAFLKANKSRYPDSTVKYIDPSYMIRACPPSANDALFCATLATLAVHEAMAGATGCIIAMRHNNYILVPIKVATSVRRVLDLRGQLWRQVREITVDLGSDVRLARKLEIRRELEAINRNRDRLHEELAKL
How it was run: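 Reaction: 0.1 M triethanolamine pH 8.0, 5 mM MgCl2, F6P 0.5 mM, ATP 0.1 mM, PFK 1.25 nM, 45 min RT. Read-out: ADP-Glo luminescence. Analysis: concentration-response fits, classed by r2 and efficacy.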
% is scaled to controls: 0 for no effect and ±100 for the full control effect.

SMILES | activity change, negative = inhibition
CCC(Cc1c(I)cc(I)c(O)c1I)C(=O)O (stereo unspecified) | 20.5% (inactive)
O=C(O[C@H]1CN2CCC1CC2)N1CCc2ccccc2[C@@H]1c1ccccc1 | 1.35% (inactive)
O=C(O)c1cc(N=Nc2ccc(O)c(C(=O)O)c2)ccc1O | -4.9% (inactive)
Cc1cccc(Nc2ncccc2C(=O)O)c1C | -4.89% (inactive)
CCCC(=O)O | -0.335% (inactive)
O=C(O)CCC(=O)c1ccc(-c2ccccc2)cc1 | 5.97% [at 24.3 µM] (inactive)
OCCOCCOCCO | -4.82% (inactive)
CC(C)NCC(O)COc1ccccc1-n1cccc1 (stereo unspecified) | -2.01% (inactive)
Oc1ccc(Cl)c2c1CCC2 | -2.38% (inactive)
CC(O)CN(C)C (stereo unspecified) | 11.7% (inactive)
COC(=O)C(CN)c1c[nH]c2ccc(OC)cc12 (stereo unspecified) | 0% (inactive)
CCCCC[C@H](O)/C=C/[C@@H]1[C@H]2C/C(=C/CCCC(=O)O)O[C@H]2C[C@H]1O | 9.58% (inactive)
C[C@H](N)C(=O)N[C@@H](C)P(=O)(O)O | -0.703% (inactive)
C[C@]12CCC(=O)C[C@@H]1CC[C@@H]1[C@@H]2CC[C@]2(C)C=CC[C@@H]12 | 10.3% (inactive)
CC[C@H]1OC(=O)[C@H](C)[C@@H](O[C@H]2C[C@@](C)(OC)[C@@H](O)[C@H](C)O2)C(C)[C@@H](O[C@@H]2O[C@H](C)C[C@H](N(C)C)[C@@H]2O)[C@](C)(OC)C[C@@H](C)C(=O)[C@H](C)[C@@H](O)[C@]1(C)O (stereo partly specified) | 2.21% (inactive)
CCOC(=O)c1cc(-c2ccccc2)nc2ccc(C)cc12 | -4.89% (inactive)
FC(F)OC(Cl)C(F)(F)F (stereo unspecified) | 0% (inactive)
CN1c2c(nc(N)[nH]c2=O)NCC1CNc1ccc(C(=O)NC(CCC(=O)O)C(=O)O)cc1 (stereo unspecified) | -11.2% (inactive)

SMILES | activity change, negative = inhibition
CN1C(C(=O)Nc2ccccn2)C(=O)c2sc(Cl)cc2S1(=O)=O (stereo unspecified) | -4.61% (inactive)
CN(C)C(=O)CCSC(SCCC(=O)O)c1cccc(/C=C/c2ccc3ccc(Cl)cc3n2)c1 (stereo unspecified) | 7.34% (inactive)
C[C@]12CC[C@@H]3c4ccc(OC(=O)c5ccccc5)cc4CC[C@H]3[C@@H]1CC[C@@H]2O | -3.9% (inactive)
Cc1ccc(S(=O)(=O)O)cc1C | 0.91% (inactive)
O=C(O)Cc1nn(Cc2ccc(Br)cc2F)c(=O)c2ccccc12 | -11.2% (inactive)
Cc1cc(C(=O)NCCc2ccc(S(=O)(=O)NC(=O)NN3CCCCCC3)cc2)no1 | -2.71% (inactive)
C/C=C/C=C/C(=O)O | 14.7% (inactive)
CC12CCC(C1)C(C)(C)C2=O (stereo unspecified) | 4.36% (inactive)
CO | -12% (inactive)
C[C@H](O)CN(C)C | -1.72% (inactive)
CCCCC | 9.73% (inactive)
NC(=O)[C@@H]1CCCN1C(=O)[C@H](Cc1cnc[nH]1)NC(=O)[C@@H]1CCC(=O)N1 | -4.27% (inactive)
C=CC[C@@H]1/C=C(\C)C[C@H](C)C[C@H](OC)[C@H]2O[C@@](O)(C(=O)C(=O)N3CCCC[C@H]3C(=O)O[C@H](/C(C)=C/[C@@H]3CC[C@@H](O)[C@H](OC)C3)[C@H](C)[C@@H](O)CC1=O)[C@H](C)C[C@@H]2OC | 12.3% (inactive)
CCOC(=O)C1=C(COCCN)NC(C)=C(C(=O)OC)C1c1ccccc1Cl (stereo unspecified) | 2.12% (inactive)
CCc1ncnc2cc(OC)c(OC)cc12 | 6.35% (inactive)
Nc1ncnc2c1ncn2[C@H]1CC[C@@H](CO)O1 | -4.31% (inactive)
NC(=O)Oc1ccc(Cc2ccccc2)cc1 | -25.3% (inactive)
COc1ccc(C[C@H](C)NC[C@@H](O)c2ccc(O)c(NC=O)c2)cc1 | -0.559% (inactive)
